Source: PubChem (National Center for Advancing Translational Sciences (NCATS))
BAZ2B inh – blocks human BAZ2B; Q9UIF8; AlphaScreen BAZ2B-H3K14Ac peptide displacement; Potency, µM (doses to about 114 µM), inactives show top-dose activity change, negative = inhibition, actives largely listed as inhibitors; 4.4% of 360,000 active; also: % is scaled to controls: 0 for no effect and ±100 for the full control effect; nearly all actives have a fitted effect of over 60% in size
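In this displacement format the biotinylated H3(5-23) peptide acetylated at Lys14 serves as ligand at 50 nM, with BAZ2B at 50 nM in PBS pH 7.4 containing 0.01% Tween-20. Donor and acceptor beads are 10 ug/mL final.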
HP1b binding inh – HP1-beta chromodomain-methylated histone interaction inhibition; P83916; AlphaScreen HP1-beta / biotin-H3K9me3 peptide binding; Potency, µM (titrated, usually from 114 µM), for inactives: top-dose activity change, negative = inhibition, usual class: inhibitors; 0.56% of 390,000 active; also: nearly all actives have a fitted effect of over 70% in size
Target sequence (P83916 whole entry, looked up): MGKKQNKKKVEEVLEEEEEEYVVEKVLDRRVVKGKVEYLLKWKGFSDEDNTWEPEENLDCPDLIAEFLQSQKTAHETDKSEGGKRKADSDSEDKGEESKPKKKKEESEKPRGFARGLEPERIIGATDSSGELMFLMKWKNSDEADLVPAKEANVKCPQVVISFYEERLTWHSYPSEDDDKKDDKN
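Compound inhibition of the preformed complex between 50 nM HP1-beta and 50 nM biotinylated H3K9me3 peptide was read by AlphaScreen. Buffer was PBS pH 7.4 with 0.01% Tween-20. Incubations ran 30 min at room temperature, with 10 ug/mL donor/acceptor beads.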
G9a inh – blocks human histone lysine methyltransferase G9a; Q96KQ7; 8.8% of 350,000 active; Potency, µM (titrated, usually from 102 µM), for inactives: at the top dose activity, negative = inhibition, most hits filed as inhibitors; G9a H3K9 monomethylation, AlphaScreen, 2 h; AID 504332; also: % is scaled to controls: 0 for no effect and ±100 for the full control effect; nearly all actives have a fitted effect of over 75% in size
Target sequence (Q96KQ7 913-1193 limits assumed): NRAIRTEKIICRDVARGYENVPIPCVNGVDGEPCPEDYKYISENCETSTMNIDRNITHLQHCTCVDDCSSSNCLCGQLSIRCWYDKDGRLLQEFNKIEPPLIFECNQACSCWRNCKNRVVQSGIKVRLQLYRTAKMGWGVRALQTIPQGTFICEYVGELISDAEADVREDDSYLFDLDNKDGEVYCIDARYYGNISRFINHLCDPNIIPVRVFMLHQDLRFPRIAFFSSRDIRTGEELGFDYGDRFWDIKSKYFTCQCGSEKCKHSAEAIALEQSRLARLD
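G9a (20 nM) preincubated 15 min RT with compounds, then 500 nM biotinylated H3K9 peptide and 20 uM SAM added; 2 h RT reaction. Monomethyl-H3K9 product detected by AlphaScreen with anti-H3K9me1 antibody, streptavidin donor and anti-rabbit IgG acceptor beads.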
JMJD2A Tudor – JMJD2A Tudor domain (human) inhibition. O75164. AID 504339. AlphaScreen JMJD2A-Tudor / H3K4me3 peptide binding. 4.4% of 390,000 active. Potency, µM (titrated, usually from 114 µM), for the others: at the top dose activity change, negative = inhibition, actives largely listed as inhibitors; also: % is scaled to controls: 0 for no effect and ±100 for the full control effect; nearly all actives have a fitted effect of over 50% in size
Sfp PPTase inh – blocks B. subtilis Sfp PPTase activity | Q9F4F7 | Biochemical Sfp PPTase activity, qHTS | Potency, µM, inactives show largest response in the series, negative = inhibition, usual class: inhibitors | 3.5% of 310,000 active;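 also: the enzyme is Sfp with the accession as filed and its product quenches rhodamine fluorescence; 0% = enzyme reaction without inhibitor and -100% = no enzyme wells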
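Step 1, compound plus 15 nM Sfp-PPTase, 15 min, room temperature. Step 2, add rhodamine-CoA (5 uM) and BHQ-2-YbbR (12.5 uM). Step 3, read 525/598 nm fluorescence at 0 and 30 min.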
Starred values were filed as active, the others as inactive; ? = inconclusive; / = not tested or not shown; [ ] = another dose, or the depositor's remark. Only some compounds are listed: those with a hit (about 12% of all), similar ones and a draw of the others. Calls follow the shape of the dose curve; as a rule, active = well fitted curve in the direction sought with a large enough effect; inconclusive = small, poorly fitted or top-dose-only effect, or another doubt; inactive = no such curve, though single readings can be large; an effect the other way counts as inactive or inconclusive. Potency is read from the fitted curve at half-maximal effect.

SMILES	BAZ2B inh	HP1b binding inh	G9a inh	JMJD2A Tudor	Sfp PPTase inh
NCC(c1ccco1)c1c[nH]c2ccccc12 (stereo not drawn)	-9%	14%	-5%[59 µM]	-23%	16%
O=C(Nc1cccc(F)c1)N1CCCC2(CCN(C(=O)c3ccncc3)CC2)C1	/	/	5%[12.7 µM]	/	5%
Cc1cccc(NC(=O)Nc2c(C)n(C)n(-c3ccccc3)c2=O)c1C	2%	26%	35%	5%	20%
CC(Nc1ccc(F)cc1)=[N+](C)CCNS(=O)(=O)c1ccc(Cl)cc1	50µM*	?	22µM*	20µM*	-25%
Cc1ccc(OCCOCCN2CCCC2)c(Br)c1	56µM*	?	35µM*	28µM*	-10%
CCN(CC)c1ccc(NS(=O)(=O)c2cc(-c3onc(C)c3C)ccc2OC)c(C)c1	-16%	-10%	8.9µM*	?	/
Cc1ccc(SCC(=O)Nc2ccc(S(=O)(=O)Nc3ncccn3)cc2)cc1	-17%	19%	45µM*	-22%	-15%
COc1cccc(NC(=O)CSc2ncc3c(n2)-c2ccc(Cl)cc2N(C)S3(=O)=O)c1	-6%	14%	-8%[59 µM]	-8%	/
O=C(O)c1cccc(NC(=S)NC(=O)c2ccc3ccccc3c2)c1	-28%	15%	56µM*	-30%	8%
COc1cc(C(=O)NC(=S)N2CCN(C)CC2)cc(OC)c1OC	/	4%[57 µM]	/	-3%	/
CC(=O)Nc1ccc(S(=O)(=O)NCC(=O)OCC(=O)NCc2ccco2)cc1	7%	23%	?	-7%	/
CCn1c(Sc2nc(C)nc3scc(-c4cccs4)c23)n[nH]c1=O	-9%	62%	45µM*	-17%[57.1 µM]	1%
CC(CC1C(C#N)=C(N)SC(N)=C1C#N)c1ccccc1 (stereo not drawn)	-23%	13%	10µM*	56µM*	7.9µM*
COc1ccc(C(CCN2CCCC(C)C2)c2c(OC)cc(OC)c3c2OC(=O)CC3c2cc(OC)c(OC)c(OC)c2)cc1 (stereo not drawn)	-24%	7%	-6%[59 µM]	-21%	2%
NCCCC[C@@H]1NC(=O)c2cc([N+](=O)[O-])cc(F)c2NCCCC[C@@H](C(N)=O)NC(=O)CNC1=O	0%	37%	-22%	-24%	4%
Cc1cc(N2CCCC2)ccc1NC(=O)CN1C(=O)NC2(CCCCC2)C1=O	-35%	-19%	3.5µM*	-36%	/
O=C(O)c1cc(-c2ccc(/C=N/NC(=S)Nc3ccccc3)o2)ccc1Cl	?	-7%	-12%[59 µM]	-30%	40µM*
CC(=O)[C@@H]1[C@@H]2C(=O)N(Cc3ccccc3)C(=O)[C@@H]2C2c3ccccc3C=CN21 (stereo partly drawn)	-30%	-2%	2.8µM*	?	-13%
CC(C)C[C@H](NC(=O)[C@H]1O[C@@H]1C(=O)O)C(=O)NCCCCN=C(N)N	/	/	/	/	10%
COc1cccc(/C=N/n2c(-c3cccs3)n[nH]c2=S)c1	?	-3%	?	50µM*	-10%
O=C(NC(=S)Nc1cccnc1)c1cccs1	-23%	11%	?	?	56µM*
COc1ccc2c(c1)cc1c(=O)n(CC(=O)NC(C)C)nc(C)n12	-1%	30%	6%[59 µM]	-1%	/
Cc1ccc(-n2c(C)c([N+](=O)[O-])c3ccc(O)cc32)cc1	-4%	/	50µM*	/	18µM*
O=[N+]([O-])c1c(NCCCO)cc(SCc2ccco2)c2nonc12	?	5%	8.9µM*	-28%	22µM*
COc1ccc(N=Cc2c(O)[nH]c3ccccc23)cc1	-7%	8%	-38%[59 µM]	-14%	18%
SMILES	BAZ2B inh	HP1b binding inh	G9a inh	JMJD2A Tudor	Sfp PPTase inh
CN(C)c1ccc(CN(CC2CCCO2)C(=O)c2ccc(Br)cc2)cc1 (stereo not drawn)	40µM*	?	14µM*	50µM*	/
O=C(NCc1ccc2c(c1)OCO2)C(=O)NCC1CCCO1 (stereo not drawn)	0%	39%	17%[59 µM]	-5%	9%
Cc1ccc(C)c(NC(=O)CCCN2C(=O)COc3ccc(C)cc32)c1	-9%	13%	6%[59 µM]	-12%	/
COCCCNc1ncnc2c1cnn2-c1ccc(F)cc1	-2%	10%	16%[59 µM]	1%	/
O=C(NCc1ccccc1)C1CC(=O)N(C2CCCCCC2)C1 (stereo not drawn)	-14%	43%	-6%[59 µM]	-9%	16%
CN(C)CC(=O)c1ccc(-c2ccccc2)cc1	/	35%	32µM*	-20%	?
CN(C)c1ccc(NC(=O)CC(NCc2ccccn2)C(=O)O)cc1 (stereo not drawn)	5.6µM*	30%	13%[59 µM]	18µM*	-13%
Cc1ccccc1NC(=O)c1ccc(S(=O)(=O)N(C)C)cc1	0%	51%	15%[59 µM]	-11%	13%
Cc1oc(=O)c(NC(=O)c2ccc(Cl)cc2)cc1C(=O)c1ccccc1	2%	-11%	/	?	8.9µM*
Cc1ccccc1NC(=O)c1cccc(NC(=O)c2ccccc2C(=O)O)c1	/	44%	/	6%	/
Cc1cccn2c(=O)c3cc(C(=O)NC(C)(C)C)n(C)c3nc12	4%	57%	-2%[59 µM]	-2%	/
CC(=O)c1ccc(-n2c(-c3cc(-c4ccsc4)n[nH]3)n[nH]c2=S)cc1	-35%	10%	1.1µM*	?	-36%
O=C(/C=C/c1ccc[nH]1)c1ccccc1	?	-23%	?	18µM*	56µM*
CN(C)c1ccc(CCc2ccc(N)cc2)cc1	/	50µM*	/	56µM*	/
N#Cc1ccc(Cl)cc1NC(=O)CNc1cccc(S(=O)(=O)N2CCCC2)c1	3%	40%	45µM*	-3%	/
COc1ccc(Cc2n[nH]c(=S)n2-c2ccc3c(c2)OCCO3)cc1	-23%	13%	8.9µM*	6.3µM*	-24%
Cc1cc(Cl)ccc1NC(=O)CSc1nc2c(c(=O)[nH]1)CCC2	1%	6%	?	-12%	/
CC(=O)Nc1sc2c(c1C#N)CCN(Cc1ccccc1)C2	-7%	38%	/	-24%	-14%
N#Cc1ccccc1NC(=S)NC(=O)C1CCC1	-12%	31%	71µM*	1%	-9%
CCCS(=O)(=O)N1CCC(C(=O)N2CCN(Cc3ccccc3)CC2)CC1	-15%	43%	/	-11%	10%
Nc1c(C(=O)Nc2ccc(Br)cc2)sc2nc(-c3ccco3)ccc12	?	40%	?	-1%	10µM*
